A short description of test [1]: HD-MB03 medulloblastoma cell growth inhibition, synergistic combos for chromothripsis tumors, BGB or cisplatin IC20 combos (AID 1671455; in the data active = inhibition above about 83%;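 note: 0% = vehicle DMSO and 100% = high DMSO as cytotoxic control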). The settings on record: HD-MB03 medulloblastoma cells, stronger effect = higher value.
Test [2] can be described thus: UWB1.289 ovarian carcinoma cell growth inhibition, synergistic combos for chromothripsis tumors, BGB or cisplatin combos (AID 1671456).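 Note: cells exposed to compound for four days; 0% = vehicle DMSO and 100% = killing by high DMSO.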 The settings on record: UWB1.289 ovarian carcinoma cells, stronger effect = higher value.
Test [3] is described as follows: LFS_MB_2R medulloblastoma cell growth inhibition, synergistic combos for chromothripsis tumors, cisplatin combos (AID 1671457).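 Note: cells exposed to compound for four days before readout.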 The settings on record: LFS_MB_2R medulloblastoma cells, stronger effect = higher value.
Test [4] can be described thus: UWB1.289_BRCA1 ovarian cancer growth, cell-based, BGB or cisplatin combinations (AID 1671459). The settings on record: UWB1.289 BRCA1 ovarian carcinoma, drug combinations, stronger effect = higher value.
A short description of test [5]: human astrocyte viability loss, single and combined drugs, cytotoxicity control for chromothriptic childhood tumor combination screen, cell-based, BGB or cisplatin IC20 combos (AID 1671460).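 Note: cells exposed to compounds for 96 hours before viability readout; 0% = vehicle and 100% = killing control.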 The settings on record: Human astrocytes, drug combinations, stronger effect = higher value.
The nature of test [6]: growth inhibition of DIPG glioma cells, dose response, cell-based, SU-DIPG-XIII, MIPE5.0, CellTiter-Glo, qHTS (AID 1347064; cut-off not given, nearly all actives have AC50 up to about 23 µM;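 note: cells exposed to compound for 48 hours before the viability read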). The settings on record: SU-DIPG-XIII viability, CellTiter-Glo ATP luminescence.
The target in test [7] is ATP-dependent translocase ABCB1 (Homo sapiens) (UniProt P08183). Briefly: MDR1 (ABCB1) efflux transporter inhibition, cell-based (AID 377; in the data active = fluorescence slope change above about 50%). The settings on record: MDR1-expressing cells, fluorescent substrate accumulation slope; stronger effect = higher value; concentration not given here.
Chain of ATP-dependent translocase ABCB1 (Homo sapiens) (P08183 whole entry, looked up): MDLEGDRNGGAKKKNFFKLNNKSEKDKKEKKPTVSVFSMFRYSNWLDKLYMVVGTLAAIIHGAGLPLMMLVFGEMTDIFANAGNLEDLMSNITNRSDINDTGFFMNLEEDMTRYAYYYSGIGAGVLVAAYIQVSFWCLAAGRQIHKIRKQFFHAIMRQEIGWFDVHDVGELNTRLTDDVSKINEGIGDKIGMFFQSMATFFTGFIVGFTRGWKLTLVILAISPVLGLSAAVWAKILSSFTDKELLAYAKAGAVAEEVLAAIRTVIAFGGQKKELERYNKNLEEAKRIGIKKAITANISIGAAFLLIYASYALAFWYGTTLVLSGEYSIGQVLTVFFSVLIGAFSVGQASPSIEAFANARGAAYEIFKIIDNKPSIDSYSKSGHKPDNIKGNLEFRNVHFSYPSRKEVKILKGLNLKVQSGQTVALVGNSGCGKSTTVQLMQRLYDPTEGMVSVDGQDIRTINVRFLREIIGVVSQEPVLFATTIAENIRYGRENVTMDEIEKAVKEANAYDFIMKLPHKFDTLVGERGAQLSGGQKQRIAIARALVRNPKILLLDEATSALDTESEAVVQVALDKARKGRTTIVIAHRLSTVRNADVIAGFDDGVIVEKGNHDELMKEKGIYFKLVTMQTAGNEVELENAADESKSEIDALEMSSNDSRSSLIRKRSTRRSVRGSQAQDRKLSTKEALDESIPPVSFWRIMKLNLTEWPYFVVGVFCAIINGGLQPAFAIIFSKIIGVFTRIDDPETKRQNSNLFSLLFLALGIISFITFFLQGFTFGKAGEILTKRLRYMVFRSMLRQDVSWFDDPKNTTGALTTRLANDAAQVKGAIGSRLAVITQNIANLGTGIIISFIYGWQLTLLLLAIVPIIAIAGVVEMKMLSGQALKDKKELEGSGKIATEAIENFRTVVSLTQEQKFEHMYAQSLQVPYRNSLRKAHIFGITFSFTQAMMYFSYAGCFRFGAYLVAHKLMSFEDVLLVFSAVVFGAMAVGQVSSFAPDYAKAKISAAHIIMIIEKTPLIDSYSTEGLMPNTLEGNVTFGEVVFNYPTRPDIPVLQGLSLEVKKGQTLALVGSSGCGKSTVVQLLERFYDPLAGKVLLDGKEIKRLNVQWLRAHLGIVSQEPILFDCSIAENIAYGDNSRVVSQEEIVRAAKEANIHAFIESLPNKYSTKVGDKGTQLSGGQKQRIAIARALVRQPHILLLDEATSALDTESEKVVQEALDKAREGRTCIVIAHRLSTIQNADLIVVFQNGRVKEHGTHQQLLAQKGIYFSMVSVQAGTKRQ
Test [8] in a line: Cy5 fluorescence interference with SSB-bound oligo, artefact control for HCV NS3 helicase inhibitor project, biochemical, NIH Clinical Collection, E. coli SSB (AID 743268; call rule not given here).
The subject of test [9] is Hepatitis C virus NS3 helicase. Briefly: HCV NS3 helicase inhibitors, primary screen, biochemical, fluorescence polarization, NIH Clinical Collection (AID 743270; call rule not given here). The settings on record: NS3 helicase binding to Cy5-dT15 DNA, stronger effect = higher value, concentration not given here.
The target in test [10] is Single-stranded DNA-binding protein (Escherichia coli (strain K12)) (UniProt P0AGE0). Briefly: E. coli SSB displacement from DNA, counter-screen for HCV NS3 helicase inhibitor project, biochemical, fluorescence polarization, NIH Clinical Collection (AID 743271; in the data active = inhibition above about 28%). The settings on record: stronger effect = higher value, concentration not given here.
Test [11] in a line: fluorescence interference in NS3h assay format, artefact control for HCV NS3 helicase inhibitor project, biochemical, NIH Clinical Collection (AID 743272; call rule not given here;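 note: HCV NS3 helicase with a Cy5 labelled single stranded DNA probe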). The settings on record: fluorescence interference counterscreen, stronger effect = lower value.
Test [12] in a line: inhibitors of Cryptococcus chitosan production, flow cytometry, Cibacron Brilliant Red staining (AID 1347148; call rule not given here;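 note: compound exposure lasted three days at 37 degrees C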). The settings on record: Cryptococcus neoformans chitosan, stronger effect = lower value; at 10 µM unless noted.
A short description of test [13]: protection against mutant huntingtin cytotoxicity, PC12 cells, LDH release (AID 1610). The settings on record: PC12 mutant huntingtin toxicity, final LDH at 4 uM, stronger effect = lower value.
[14] abbreviates: measured here: combo with BGB at IC20, at 0.5 µM.
Where [15] appears, read: measured here: combo with cisplatin at IC20, at 0.5 µM.
Setting [16] is: measured here: inhibition with BGB combination, at 0.05 µM.
[17] abbreviates: measured here: inhibition with cisplatin combination, at 0.05 µM.
[18] abbreviates: measured here: combination with cisplatin, at 0.5 µM.
Setting [19] is: measured here: combination with cisplatin, at 5 µM.
[20] abbreviates: BGB combination, concentration series, at 5 µM.
Where [21] appears, read: cisplatin combination, concentration series, at 5 µM.
Where [22] appears, read: measured here: combo with BGB IC20, at 0.5 µM.
[23] abbreviates: measured here: combo with cisplatin IC20, at 0.5 µM.

Several values for one entry are separate records, joined by “and”; a condition that tells them apart may be missing. Equal entries are not always repeated. Results filed as inconclusive are left out. Activity calls are given as the source filed them. Cut-off read from the data, not from the text of the source, unless noted: active = inhibition above about 80%; inactive = the rest.

Turning to `COc1cc(NS(C)(=O)=O)ccc1Nc1c2ccccc2nc2ccccc12`, the inhibition was 89.9% (active) and 92.8% (active) in [1] (at 0.5 µM); 85.2% and 89.8% in [1] (setting [14]); 93.1% and 93.7% in test [1] (setting [15]); 34.8% (inactive) and 27.8% (inactive) in test [2] (at 0.5 µM); -10.9% and -18.9% in [2] (setting [16]); 5.17% and -0.785% in [2] (setting [17]). For the same molecule, the inhibition in [3] (at 0.5 µM) is -7.33% (inactive) and -4.82% (inactive); in test [3] (setting [18]), -3.1% and -25.3%; in test [3] (setting [19]) it was 21% and 20.3%; in test [4] (setting [20]), 79.6% and 77.5%; in test [4] (at 0.5 µM) it was 31% (inactive) and 27.1% (inactive); in test [4] (setting [21]), 109% and 107%. The inhibition in test [5] (at 0.5 µM) was 47.7% (inactive) and 54% (inactive); in test [5] (setting [22]) it was 46.6% and 56.1%; in test [5] (setting [23]), 26.6% and 33.1%.

For the molecule `CC[C@@]1(O)C[C@H](O[C@H]2C[C@H](N(C)C)[C@H](O[C@H]3C[C@H](O)[C@H](O[C@H]4CCC(=O)[C@H](C)O4)[C@H](C)O3)[C@H](C)O2)c2c(cc3c(c2O)C(=O)c2c(O)cccc2C3=O)[C@H]1C(=O)OC`, the AC50 in [6] was 16.6 µM (active).

Turning to `CC(=O)[C@H]1CC[C@H]2[C@@H]3CCC4=CC(=O)CC[C@]4(C)[C@H]3CC[C@]12C`, the fluorescence slope change in test [7] is 82.5% (active). Further, the fluorescence ratio in [8] was 0.96 (inactive); in [11], 0.92 (inactive). Also, the inhibition in test [9] was -6.73% (inactive); in test [10] it was 1.44% (inactive).

Consider `CC(C)C[C@H]1C(=O)N2CCC[C@H]2[C@]2(O)O[C@](NC(=O)[C@@H]3C=C4c5cccc6[nH]c(Br)c(c56)C[C@H]4N(C)C3)(C(C)C)C(=O)N12`, for which, in test [7], the fluorescence slope change was 115% (active).

Take `C=C1CC[C@H](O)C/C1=C/C=C1\CCC[C@]2(C)[C@@H]([C@H](C)/C=C/[C@H](C)C(C)C)CC[C@@H]12`: the fluorescence slope change in test [7] was 66.6% (active).

On to `NCCCCCCNS(=O)(=O)c1cccc2c(Cl)cccc12`, for which the fold fluorescence in test [12] was 9.13 [at 132.5 µM] (inactive).

`CCOc1ccc2c(c1)C(C)=CC(C)(C)N2`: the fluorescence slope change in [7] was 16.6% (inactive). Moreover, the normalised LDH release in test [13] worked out at 1.06.

With `COc1ccc(C(Cl)=C(c2ccc(OC)cc2)c2ccc(OC)cc2)cc1`, in test [7], the fluorescence slope change is 9.3% (inactive).

Consider `C=C[C@H]1CN2CCC1C[C@@H]2[C@@H](O)c1ccnc2ccc(OC)cc12` (stereo partly specified), for which the fluorescence slope change in test [7] was 95% (active).

With `C[C@]12CC[C@H]3C(=CCc4cc(O)ccc43)[C@@H]1CCC2=O`, in [7], the fluorescence slope change was 51.2% (active).

As to `NC(=NCc1ccccc1)NC(=O)c1nc(Cl)c(N)nc1N`, the fluorescence slope change in test [7] is 28% (inactive). This molecule also yielded a normalised LDH release in test [13] of 1.01. Also, the fold fluorescence in test [12] is 5.57 [at 156.4 µM] (inactive).

Consider `CN(N=O)C(=O)NC1C(O)OC(CO)C(O)C1O` (stereo unspecified), for which the inhibition was -11.6% (inactive) in [1] (at 0.5 µM); -2.88% in test [1] (setting [14]); -22.4% in [1] (setting [15]); -9.59% (inactive) in test [2] (at 0.5 µM); -0.199% in test [2] (setting [16]); -7.77% in [2] (setting [17]). The inhibition in test [3] (at 0.5 µM) is -6.59% (inactive); in test [3] (setting [18]), -12.5%; in test [3] (setting [19]), -15.1%; in test [4] (setting [20]), -8.48%; in test [4] (at 0.5 µM), -13% (inactive); in test [4] (setting [21]) it was 0.433%. Besides, the inhibition was -2.34% (inactive) in test [5] (at 0.5 µM), -2.11% in test [5] (setting [22]) and -7.96% in [5] (setting [23]).

As to `O=C(O)c1cc2cc(Cc3cccnc3)ccc2o1`, the normalised LDH release in test [13] was 1.48.

Regarding `CN1[C@@H]2CC[C@H]1CC(OC(=O)[C@H](CO)c1ccccc1)C2` (stereo partly specified), the fluorescence slope change in test [7] was 17.8% (inactive).

For `CC(Oc1ccccc1)C(=O)N[C@@H]1C(=O)N2[C@@H]1SC(C)(C)[C@@H]2C(=O)O` (stereo partly specified), the fluorescence slope change in [7] is 56.9% (active).

On to `COC1C(OC(N)=O)C(O)C(Oc2ccc3c(O)c(NC(=O)c4ccc(O)c(CC=C(C)C)c4)c(=O)oc3c2C)OC1(C)C` (stereo unspecified), for which the inhibition in test [1] (at 0.5 µM) is -9.35% (inactive); in [1] (setting [14]), -5.37%; in [1] (setting [15]) it was -13.3%; in test [2] (at 0.5 µM), -6.21% (inactive); in [2] (setting [16]), -33.1%; in test [2] (setting [17]), -19.6%. Further, the inhibition in test [3] (at 0.5 µM) was -20.5% (inactive); in test [3] (setting [18]), -9.82%; in [3] (setting [19]), -11.7%; in test [4] (setting [20]) it was -28.9%; in test [4] (at 0.5 µM) it was -15.6% (inactive); in test [4] (setting [21]) it was -9.79%. The inhibition is -3.92% (inactive) in test [5] (at 0.5 µM), 3.16% in test [5] (setting [22]) and -8.92% in [5] (setting [23]).

`CCCCC/C=C\C/C=C\C/C=C\C/C=C\CCCC(=O)O`: in test [12], the fold fluorescence was 5.45 (inactive).

The record behind these values is PubChem BioAssay.
